TRPML1 blocker: qHTS for Inhibitors of the Human Mucolipin Transient Receptor Potential 1 (TRPML1). Mucolipin-1 (Homo sapiens), Q9GZU1. TRPML1-inducible cells, Ca2+ dye fluorescence, FDSS; stronger effect = lower value; inhibition of EC80 agonist-evoked calcium signal. activity change, negative = inhibition, % (test concentration not listed). 390,000 tested, 0.02% active; in the data active = activity change below about -50%; inconclusive = between about -30% and that limit;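 note: stimulus is agonist 54-4 at its EC80 concentration; % is set by controls: 0 for no effect and ±100 for the full control effect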
Target sequence (Q9GZU1 whole entry, looked up): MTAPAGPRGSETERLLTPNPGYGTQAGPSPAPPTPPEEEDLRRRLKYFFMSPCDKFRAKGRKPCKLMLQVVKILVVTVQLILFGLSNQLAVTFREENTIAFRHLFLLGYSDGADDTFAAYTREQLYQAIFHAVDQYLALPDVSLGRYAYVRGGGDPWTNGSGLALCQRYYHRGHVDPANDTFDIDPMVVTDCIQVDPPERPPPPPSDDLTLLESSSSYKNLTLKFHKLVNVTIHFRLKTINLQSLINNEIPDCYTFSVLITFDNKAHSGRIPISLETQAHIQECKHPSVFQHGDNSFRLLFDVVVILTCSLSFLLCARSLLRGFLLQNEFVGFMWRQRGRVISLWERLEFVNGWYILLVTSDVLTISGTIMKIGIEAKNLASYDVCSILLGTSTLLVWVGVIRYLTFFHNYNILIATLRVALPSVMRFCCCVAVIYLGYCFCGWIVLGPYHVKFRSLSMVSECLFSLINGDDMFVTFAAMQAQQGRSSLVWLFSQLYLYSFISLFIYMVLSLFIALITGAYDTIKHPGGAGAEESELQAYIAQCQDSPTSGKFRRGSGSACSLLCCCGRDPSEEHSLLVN
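TRPML1-DL cells, Tet-induced overnight (~16 h, 37 °C) at 1,500 cells/well, were loaded with Ca8 no-wash dye plus quencher for 45-90 min at room temperature. Compounds were pinned during FDSS kinetic reading; agonist 54-4 at EC80 (4 uM final) then added.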
DRD3 agonist: qHTS of D3 Dopamine Receptor Agonist: qHTS; D(3) dopamine receptor (Homo sapiens), P35462; D3R DiscoveRx beta-arrestin cells, luminescence, 90 min; max activation, %; 410,000 tested, 0.58% active; in the data active = max activation above about 30%; note: 0% is about no effect
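Agonist mode: compounds and dopamine controls were applied to plated cells for 90 min at 37 degrees C after an overnight attachment at 1500 cells/well. Luminescent read-out followed 30 - 60 minutes at room temperature with DiscoveRx detection reagent.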
DRD3 antagonist: qHTS of D3 Dopamine Receptor Antagonist: qHTS; max response, negative = inhibition, %; 360,000 tested, 2.5% active; D(3) dopamine receptor (Homo sapiens), P35462; D3R cells, DiscoveRx beta-arrestin luminescence, antagonist mode; stronger effect = lower value; in the data active = max response below about -50%; inconclusive = no clear call, values can overlap the other calls; note: % is set by controls: 0 for no effect and ±100 for the full control effect
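Cells plated overnight at 1500 cells/well, then exposed to library compounds with dopamine controls for 90 minutes at 37 degrees C. DiscoveRx reagent added for 30–60 minutes at room temperature; luminescence read, quantitative HTS format.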
TRPML1 agonist: qHTS for Agonists of the Human Mucolipin Transient Receptor Potential 1 (TRPML1); Mucolipin-1 (Homo sapiens), Q9GZU1; TRPML1-expressing cells, Ca2+ dye fluorescence, FDSS; activation, % (concentration not given with the values); 410,000 tested, 0.12% active; AID 624414, 2012; in the data active = activation above about 50%; inconclusive = mostly about 30% to 49%; note: 0% is about no effect
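Cells: TRPML1-DL, 1X Tet inducer, ~16 h at 37 degrees C/5% CO2. Dye: ABD Ca8 no-wash + quencher, 45-90 min RT. Read: 10 s baseline, compound add, 110 s agonist phase; 54-4 EC80 (4uM final), 110 s antagonist phase.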
An asterisk follows results filed as active; ? = inconclusive; nt = not tested or not shown. Only some compounds are listed: those with a hit (about 2.9% of all), similar ones and a draw of the others.

SMILES	TRPML1 blocker	DRD3 agonist	DRD3 antagonist	TRPML1 agonist
O=C(COC(=O)c1cccc(-n2cnnn2)c1)c1ccc(F)cc1	4.5	-7.4	8.2	0.1
O=C(OC(C(=O)N1CCOCC1)c1ccccc1)c1c2c(nc3ccccc13)CCCC2 (configuration not stated)	nt	nt	nt	-0.7
CCN(CC)S(=O)(=O)c1cccc(-c2n[nH]c(=S)n2/N=C/c2ccc(Br)cc2)c1	-2.3	-5.2	-54.4*	0.9
CCN(CC)CCCNC(=O)C1c2ccccc2Oc2ccccc21	2.9	-7.5	-6.9	-0.5
CC(=O)c1c(C)cc(C)c(CSc2nc(C)cc(=O)[nH]2)c1C	34.6	69.0*	452.4	2.1
N#C/C(=C\c1ccc(N2CCOCC2)o1)c1nc2ccccc2[nH]1	-13.1	-2.8	-13.0	60.1*
CCC(CO)Oc1cc(NCc2ccccc2O)c2ncn(C(C)C)c2c1 (configuration not stated)	31.0	50.4*	182.8	0.0
COc1ccc2ccccc2c1-c1sc(Nc2ccccc2)n[n+]1-c1ccc(F)cc1	47.3	-62.0	-80.2*	9.5
O=C(CC1Sc2ccccc2NC1=O)NNc1cc(Cl)ccc1Cl (configuration not stated)	7.1	35.8*	47.3	-1.1
Cc1cc(C)c(S(=O)(=O)/N=C2/C=C(Sc3ncn[nH]3)C(=O)c3ccccc32)cc1C	39.2	-9.3	-68.7*	1.5
C=CCNCCCOc1ccc(C)cc1Br	-12.8	-31.4	?	0.0
CCOC(=O)c1ccc(Nc2cc(C)nc(-c3ccccc3O)n2)cc1	-4.0	68.3*	48.8	0.4
Cc1cccc(-n2c(C)cc(C(=O)C(=O)Nc3ccccc3F)c2C)c1C	-12.3	-6.2	nt	0.3
C=CCNc1nc(NCCOc2ccccc2Cl)c2sc(-c3ccccc3)cc2n1	nt	-13.3	-66.5*	0.3
Cc1ccc2c(C)ccc(O)c2n1	12.5	-7.5	-78.6*	0.4
COc1cccc(/C=N/Nc2cc(-n3nc(C)cc3-c3ccccc3)ncn2)c1O	16.8	38.3*	23.6	5.3
O=C(CN1C(=O)CCc2cc(S(=O)(=O)N3CCOCC3)ccc21)NCc1ccc(F)cc1	3.3	3.3	nt	-0.4
CC(O)CCc1ccc(O)cc1 (configuration not stated)	14.3	0.8	34.4	-0.4
CC(=O)Nc1c(C)nn(-c2ccccc2)c1N1CCC(C(=O)Nc2cccc(C(F)(F)F)c2)CC1	-1.5	2.0	nt	0.5
COc1cc2c(cc1NC(=O)c1cc(-c3ccncc3)nc3ccccc13)oc1ccccc12	14.5	7.5	7.2	-0.5
N#Cc1ccc(C(=O)NC(=S)NC2CCCCC2)cc1	-9.4	-4.3	-55.0*	0.3
O=C(Nc1nc2ccccc2s1)c1cc(-c2ccco2)nc2ccccc12	33.6	-2.2	2.1	1.2
Cc1ccc(N(CC(O)CN2CCCCC2)S(=O)(=O)c2ccc(C)cc2)cc1 (configuration not stated)	-10.5	-18.3	-51.6*	0.7
CCN1c2ccccc2-c2nc3ccccc3n2C1c1ccco1 (configuration not stated)	12.4	1.3	-50.3*	3.6
Cc1onc(-c2ccccc2)c1C(=O)NNC(=S)NC(=O)c1ccc(Br)cc1	24.4	-18.2	-26.1	?
SMILES	TRPML1 blocker	DRD3 agonist	DRD3 antagonist	TRPML1 agonist
COc1ccc(C(=O)NCCc2nc3ccccc3[nH]2)cc1	-12.4	-8.2	nt	1.8
CC(C)CC1NC(=O)c2cc3ccccc3cc2-n2c1nc1ccc(F)cc1c2=O (configuration not stated)	1.7	-7.4	-57.9*	2.6
O=C(c1ccc2c(=O)n(CC3CCCO3)c(=S)[nH]c2c1)N1CCN(C(=O)c2ccco2)CC1 (configuration not stated)	nt	nt	nt	-0.4
O=C(c1ccc(Cl)cc1)C1CCCN(Cc2cnn(-c3ccccc3)c2)C1 (configuration not stated)	-5.1	-13.2	-70.6*	-0.7
CN1CCN(C2=C(Cl)C(=O)N(CCc3ccccc3)C2=O)CC1	-1.6	-5.5	-71.1*	0.4
COc1cccc2c(C)cc3nnc(SCC(=O)Nc4ccc(C)cc4)n3c12	29.1	-9.0	nt	2.3
CN(C)N=Nc1ccc(/C=C2\C=Cc3ccccc32)cc1	nt	nt	nt	-0.2
COc1cc2c(cc1OC)[C@@H](c1ccccc1)CN(C)CC2	nt	-11.8	nt	nt
COCCOc1cc(NCc2ccccc2)c2ncn(C(C)C)c2c1	12.9	-14.7	-70.6*	-0.6
CCc1nnc(NS(=O)(=O)c2ccc(NC(=O)c3cccc(Cl)c3)cc2)s1	-0.2	-18.0	-68.3*	0.5
COC(=O)C1=C(C(=O)OC)SC2(S1)C(C(=O)OC)=C(C(=O)OC)SC1=C2c2cc(C)cc(C)c2NC1(C)C	0.1	-6.3	-77.9*	-0.7
CC(=O)c1cccc(NC(=O)CN2CCN(Cc3ccccc3)CC2)c1	6.6	-9.5	-9.2	0.0
FC(F)(F)c1cccc(N2CCN(c3nc4ccccc4n4cnnc34)CC2)c1	-15.0	3.7	nt	0.3
O=C(CSc1nc2ccccc2s1)NC1CCS(=O)(=O)C1 (configuration not stated)	-13.2	2.1	-23.0	4.3
O=C(CNC(=O)c1cccc(Br)c1)N/N=C/c1cccs1	-6.4	-11.7	-12.6	-0.1
O=C(CNCc1ccccc1Cl)Nc1ccccc1N1CCCCC1	-10.9	-23.6	-60.2*	2.3
Cc1ccccc1NC(=O)CCN1CCc2ccccc2C1	19.6	-5.7	-79.1*	-1.0
CCc1nn2c(=O)cc(COC(=O)c3ccccc3NC(=O)c3ccc(C(C)(C)C)cc3)nc2s1	4.1	-13.0	nt	1.0
Cc1ccccc1CCNC(=O)Cn1ccc2cc(S(=O)(=O)N3CCCC3)ccc21	11.9	-4.6	0.6	0.7
COc1ccc(NC(=S)N(CCC(C)C)C2CCN(C(C)C)CC2)cc1	nt	-16.4	-53.9*	nt
COc1ccc(NC(=O)CCCn2nc(C)c3sc4ccccc4c3c2=O)cc1	-21.0	-2.2	nt	0.4
COc1cccc(C(=O)Nc2ccc(C(=O)c3ccccc3)cc2)c1	-18.7	3.2	0.6	-0.6
Cc1ccccc1Nc1nnc(-c2ccc(C)c(S(=O)(=O)N3CCCCC3)c2)c2ccccc12	49.2	-23.9	nt	-0.1
CCC(CO)Oc1cc(NC(=O)c2cccc(OC)c2)c2ncn(C(C)C)c2c1 (configuration not stated)	0.4	-18.0	-2.9	0.3
O=C(CNC(=O)C1CCCCC1)OCC(=O)c1ccc(-c2ccccc2)cc1	nt	nt	nt	-0.7
COc1ccc2c(c1)[nH]c1c(N3CCSCC3)ncnc12	-0.6	30.3*	70.4	1.2

Bioassay records: PubChem BioAssay, National Center for Advancing Translational Sciences (NCATS)
